# Screens: PubChem, National Center for Advancing Translational Sciences (NCATS)
# Hits are enriched below; roughly 19% of the tested compounds scored in any of these assays.
# TDP1 inh: qHTS Assay for Inhibitors of Tyrosyl-DNA Phosphodiesterase (TDP1). Potency, µM (highest dose often 130 µM), without a hit: at the highest dose activity change, negative = inhibition, actives largely listed as inhibitors. recombinant TDP1, AlphaScreen DNA substrate cleavage. 350,000 compounds, 0.28% hits. Tyrosyl-DNA phosphodiesterase 1 (Homo sapiens), Q9NUW8. AID 485290, 2010; also: potency is read from the fitted curve at half-maximal effect; % is scaled to controls: 0 for no effect and ±100 for the full control effect; nearly all actives have a fitted effect of over 40% in size
# Target sequence (Q9NUW8 whole entry, looked up): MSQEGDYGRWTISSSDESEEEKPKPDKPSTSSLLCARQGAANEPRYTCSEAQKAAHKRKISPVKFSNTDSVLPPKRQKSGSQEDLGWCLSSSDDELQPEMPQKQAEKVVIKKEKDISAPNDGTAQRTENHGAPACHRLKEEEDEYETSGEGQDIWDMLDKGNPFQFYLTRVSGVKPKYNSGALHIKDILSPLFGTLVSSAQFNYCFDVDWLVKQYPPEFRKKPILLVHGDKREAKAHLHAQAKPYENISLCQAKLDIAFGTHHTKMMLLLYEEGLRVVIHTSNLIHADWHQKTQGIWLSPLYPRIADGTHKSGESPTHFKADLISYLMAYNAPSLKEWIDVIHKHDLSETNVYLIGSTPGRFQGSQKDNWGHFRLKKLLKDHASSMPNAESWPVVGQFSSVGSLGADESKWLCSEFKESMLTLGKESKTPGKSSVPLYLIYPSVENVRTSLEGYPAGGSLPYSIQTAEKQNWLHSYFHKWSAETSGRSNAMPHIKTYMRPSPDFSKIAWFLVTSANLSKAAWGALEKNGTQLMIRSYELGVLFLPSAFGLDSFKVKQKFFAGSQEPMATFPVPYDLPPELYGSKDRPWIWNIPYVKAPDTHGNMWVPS
#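 Tdp1 1 nM final; 15 min RT w/ cpd; substrate 15 nM, 5 min; beads 10 ug/ml, 10 min; AlphaScreen read. Neg ctrl: no enzyme.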
# TDP1 cell noCPT: qHTS for Inhibitors of human tyrosyl-DNA phosphodiesterase 1 (TDP1): qHTS in cells in absence of CPT; DT40 Tdp1-/- hTDP1 cells, no CPT, ATP luminescence, 48 h; Potency, µM (top dose mostly 46.2 µM), without a hit: at the highest dose activity change, negative = growth inhibition, actives largely listed as inhibitors; 420,000 compounds, 15% hits; also: potency is read from the fitted curve at half-maximal effect; % is scaled to controls: 0 for no effect and ±100 for the full control effect; nearly all actives have a fitted effect of over 55% in size
#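 DT40 Tdp1-/-;hTDP1 cells, no CPT (DMSO vehicle only), 400 cells/well; compounds pin-transferred; ≥48 hr, 37 °C; CellTiter-Glo 30 min RT dark, luminescence read.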
# TGFb SMAD3 inh: qHTS for Inhibitors of TGF-b. HepG2 CAGA-GFP TGF-b/SMAD3 reporter, GFP fluorescence, 18 h; TGF-beta stimulated, 500 pg/mL final. Potency, µM (series often up to 46.1 µM), for the others: top-dose activity, negative = inhibition, usual class: inhibitors. 410,000 compounds, 1.2% hits; also: potency is read from the fitted curve at half-maximal effect; % is scaled to controls: 0 for no effect and ±100 for the full control effect; nearly all actives have a fitted effect of over 65% in size
#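 GFP signal (ex488/em500-530) from TGF-beta-stimulated HEPG2 CAGA-GFP cells, 500 pg/mL final, 18 h at 37 degrees C in DMEM plus 1% FBS, normalized to unstimulated and DMSO-stimulated controls.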
# IL-1B inflam inh: qHTS for Inhibitors of Inflammasome Signaling: IL-1-beta AlphaLISA Primary Screen. THP-1 LPS/ATP IL-1B secretion, AlphaLISA, 16 h; stronger effect = lower value. activity change, % at 57.5 µM. 360,000 compounds, 4.7% hits. AID 743279, 2014; in the data active = activity change below about -50%; inconclusive = mostly about -30% to -49%; also: % is scaled to controls: 0 for no effect and ±100 for the full control effect
#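 Secreted IL-1B measured by AlphaLISA bead assay after 16 h compound exposure of THP-1 cells; compounds (final up to 57.5 uM) added 1 h before LPS (250 ng/mL) and ATP (1.25 mM) stimulation; lower signal means less secretion.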
# HepG2 tox: qHTS for Inhibitors of TGF-b: Cytotox Counterscreen | HepG2 CAGA-GFP viability, ATP luminescence, 18 h | Potency, µM (highest dose often 46.1 µM), for inactives: at the top dose activity change, negative = cytotoxicity, usual class: cytotoxic | 410,000 compounds, 0.76% hits | AID 588856, 2011; also: potency is read from the fitted curve at half-maximal effect
#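 HepG2 CAGA-GFP cells (1000/well, DMEM with 1% FBS) received compound, then TGF-beta at 500 pg/mL final, and were incubated 18 hours at 37 degrees C. Viability was read by CellTiter-Glo luminescence. Media-only wells were set as complete cell-killing and DMSO as no toxicity.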
# TDP1 cell CPT: qHTS for Inhibitors of human tyrosyl-DNA phosphodiesterase 1 (TDP1): qHTS in cells in presence of CPT; AID 686979, 2013; chicken DT40 Tdp1-/-;hTDP1 cells + 20 nM CPT, ATP luminescence, 48 h; Potency, µM (highest dose often 46.2 µM), without a hit: top-dose activity change, negative = growth inhibition, actives largely listed as inhibitors; 420,000 compounds, 12% hits; also: potency is read from the fitted curve at half-maximal effect; % is scaled to controls: 0 for no effect and ±100 for the full control effect; nearly all actives have a fitted effect of over 55% in size
#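 Chicken DT40 Tdp1-/- cells stably complemented with human TDP1 were seeded at 400 cells/well in medium containing 20 nM camptothecin, exposed to pin-transferred compounds, and grown at 37 °C for at least 48 hr. Viability was read as ATP luminescence.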
# Starred values were filed as active, the others as inactive; ? = inconclusive; . = no result shown; [ ] = remark or other dose. Unless noted, calls follow the shape of the dose curve; as a rule, active = well fitted curve in the direction sought with a large enough effect; inconclusive = small, poorly fitted or top-dose-only effect, or another doubt; inactive = no such curve, though single readings can be large; an effect the other way counts as inactive or inconclusive.
SMILES,TDP1 inh,TDP1 cell noCPT,TGFb SMAD3 inh,IL-1B inflam inh,HepG2 tox,TDP1 cell CPT
CC1CCN(c2nc3ccc(C(=O)NCc4ccccc4Cl)cc3s2)CC1,8%,21µM*,?,.,5%,?
CSc1ccc(OC2(C)CCN(Cc3ccccc3)C2)cc1 (configuration not stated),.,?,23%,-21,-33%,?
Cc1cc(-c2nn(-c3ccccc3)cc2/C=C2\SC(N)=NC2=O)ccc1OC(C)C,-5%,?,?,-8,-1%,?
COc1cccc(C(O)c2nc(-c3cccc(C(F)(F)F)c3)cs2)c1 (configuration not stated),.,0.58µM*,?,14,-40%,-85%
CCC(=O)Nc1sc2c(c1C(N)=O)CCN(Cc1ccccc1)C2,.,?,-1%,-24,-21%,-3%
O=C(Cn1c(=O)c(C(F)(F)F)nc2ccccc21)Nc1cccc(Br)c1,5%,-13%,?,.,-3%,-4%
c1ccc(-c2nn3c(Cn4cnc5ccccc54)nnc3s2)cc1,5%,?,-4%,-1,6%,?
CCOc1ccc(NC(=O)c2cnn(-c3ccc(C)c(C)c3)c2C2CCN(C(=O)OC(C)(C)C)CC2)cc1,6%,16µM*,-2%,.,0%,16µM*
CCC(C)(C)NC(=O)c1cc(S(=O)(=O)N2CCc3ccccc32)cn1C,.,15µM*,-19%,21,-10%,21µM*
COCCN(CCOC)c1nc(C)nc2c1nc(-c1ccccc1)n2CCN(C)C,-1%,.,.,.,.,.
CC(C)CN(CC(C)C)S(=O)(=O)c1ccc(C(=O)Nc2sc3c(c2C(N)=O)CCN(C(C)C)C3)cc1,5%,9.2µM*,136%,.,11µM*,8.2µM*
Cc1ccc(C)c2c1NC(C(=O)O)C1CC=CC21 (configuration not stated),?,?,-16%,.,-3%,?
COc1ccc(-c2nc(-c3cccs3)c(-c3cccs3)[nH]2)cc1O,7%,13µM*,?,-2,-8%,16µM*
CCOc1ccccc1C(=O)NC(C(=O)NCc1ccccc1OC)C(C)C (configuration not stated),6%,16µM*,-14%,13,2%,?
Cc1ccc(C(=O)C[n+]2cccc3cccc(O)c32)cc1,.,?,-6%,.,-11%,?
CCOc1ccc(/C=C/C(O)=C2/C(=O)NC3(C)CC2c2ccccc2O3)cc1OC (configuration not stated),4%,3.7µM*,-31%,-20,-26%,5.2µM*
COc1ccc2c(c1)/C(=C/c1cc(OC)c(OC)c(OC)c1)C(=O)N2,.,0.73µM*,?,-6,-9%,0.52µM*
COc1cc(C)ccc1OCCOCCOc1cccc2ccc(C)nc12,-5%,16µM*,?,27,-35%,16µM*
Cc1cc(NC(=O)Nc2csc3c2CCCC3)ccc1Br,-1%,9.2µM*,?,.,0%,8.2µM*
CC1Sc2ccc(C(=O)NCc3ccccn3)cc2NC1=O (configuration not stated),2%,0.65µM*,?,8,-38%,0.82µM*
COc1ccc(N2C(=O)CC(Sc3nnc(-c4ccccc4F)n3C)C2=O)cc1 (configuration not stated),-8%,5.2µM*,19%,18,0%,4.1µM*
COc1ccc2cc1Oc1ccc(cc1)CC1c3c(cc4c(c3Oc3cc5c(cc3OC)CCN(C)C5C2)OCO4)CCN1C (configuration not stated),15%[56.1 µM],.,.,.,.,.
Cc1ncc(C(O)c2ccc(N(C)C)cc2)n1Cc1ccccc1 (configuration not stated),.,23µM*,-13%,-2,0%,?
COc1cc(C(=O)Nc2ccccc2C(=O)NCc2cccnc2)cc(OC)c1OC,0%[0.0935 µM],?,4%,-58*,3%,1%
O=C(O)CSCC(=O)N1CCN(c2cc(C(F)(F)F)nc3ccccc23)CC1,.,-23%,0%,24,6%,12%
SMILES,TDP1 inh,TDP1 cell noCPT,TGFb SMAD3 inh,IL-1B inflam inh,HepG2 tox,TDP1 cell CPT
Cc1oc2cc3oc(=O)c(CC(=O)NCc4ccccc4)c(C)c3cc2c1C,-2%,8.2µM*,-5%,.,0%,6.5µM*
CC(C)CNC(=O)c1cccc2c1-c1ccccc1C2=O,.,6%,0%,29,17%,19%
CC(=O)Nc1ccc(OS(=O)(=O)c2ccc(C(C)(C)C)cc2)cc1,0%,.,.,.,.,.
O=C(CSc1nnc2c(n1)[nH]c1ccccc12)N1CCCCC1,.,-27%,12%,11,-8%,0%
Cc1nc2nc(SCC(=O)NCc3ccccc3Cl)nn2c(C)c1Cc1ccccc1,0%,?,?,.,-17%,?
OCCNc1nc(Nc2ccccc2)nc(Nc2ccccc2)n1,7%,-23%,10%,-12,-10%,?
COc1ccc(-n2nc(C(=O)NCc3ccc(F)cc3Cl)c3c4ccccc4n(C)c3c2=O)cc1Cl,7%,-1%,?,.,-12%,-1%
Cc1ccc(NC(=O)CNc2cccc(Br)c2)cc1S(=O)(=O)N1CCOCC1,-1%,16µM*,?,-52*,-21%,?
CCCCNC(=O)C1Cc2cc(S(=O)(=O)N3CCCCC3)ccc2N1C(C)=O (configuration not stated),1%,0%,-8%,2,6%,-20%
CCN(CC)S(=O)(=O)c1ccc(N2CCOCC2)c(NC(=O)C2=COCCO2)c1,4%,?,3%,-8,-10%,?
C=C(C)C(=O)c1ccc(OC)cc1,5%,.,.,.,.,.
CC(=O)c1c(C)[nH]c(C(=O)COc2cc(C)ccc2C(C)C)c1C,-2%,4.6µM*,-32%,39,-30%,8.2µM*
COc1ccc(-c2noc(-c3ccc(N4CCCC4)c([N+](=O)[O-])c3)n2)cc1,6%,-22%,-1%,.,0%,-21%
COc1ccc(C2=Nn3c(nnc3-c3cc(OC)cc(OC)c3)SC2)cc1,-3%,.,.,.,.,.
Cc1ccccc1Nc1cccc2nonc12,.,-25%,0%,-52*,-42%,2%
